# Source: ChEMBL document CHEMBL4513216, “Probing the Open Global Health Chemical Diversity Library for Multistage-Active Starting Points for Next-Generation Antimalarials” (ACS Infect Dis, 2020)
# The campaign covered roughly 69,000 compounds. About 8,600 (12%) showed an effect of 50% or more. The entries come from a sample that favours strong results as a whole.
# System: Plasmodium berghei
# Assay: Screen against P. berghei liver stage (PbLuc), transformed with Luciferase, at 10uM
# Assay type: functional, HepG2
# Conditions: tested at 10 uM
row,Compound,INHIBITION [%]
1,c1cc(NCc2ccncc2)nc(C2CCCN2)c1 (centres undefined),14
2,CN1CCN(C(=O)C2CCN(c3cccnn3)CC2)CC1,-9.32
3,CN1CCC(c2cccc(CCC(=O)NCC(N)=O)n2)CC1,-6.92
4,Fc1ccc(CNC2CCN(CCc3ccncc3)CC2)cc1F,21.5
5,Cc1noc(C2CCCN(C(=O)c3cc(Cl)cn3C)C2)n1 (centres undefined),46.4
6,COC1CCN(C(=O)c2cc(-c3ccc(Cl)cc3)on2)CC1,-55.6
7,Cc1ncc(CC(=O)N2CCC3(CCC(=O)N(C4CC4)C3)CC2)c(=O)[nH]1,50.8
8,O=c1c(Cc2ccccc2)c(O)ccn1CCc1ccccc1,56.2
9,CC(O)(CNS(=O)(=O)Cc1ccon1)c1ccsc1 (centres undefined),1.98
10,CCC1CN(C(=O)c2ccc(O)cn2)CCC(=O)N1Cc1ccccc1 (centres undefined),66.8
11,Cc1ccc2[nH]c([C@H]3CCN(CC4CCCCC4)C3)nc2c1,51.9
12,CCn1ccnc1CN1CCN(Cc2cc(C#N)ccc2F)CC1,35.9
13,OC1CCN(c2ccnc(NCCc3ccccc3Cl)n2)C1 (centres undefined),93.6
14,Cc1nnc(C2CCN(C(=O)c3ccc4nccnc4c3)CC2)s1,51.3
15,CC(c1cccc(-c2ncc(C#N)c(N)n2)c1)N(C)C (centres undefined),-0.996
16,O=C(NCCC1CCCCO1)c1cc(COc2ccccc2F)[nH]n1 (centres undefined),25.4
17,CC(SCc1ccc(Br)c2cccnc12)C(N)=O (centres undefined),21.1
18,COc1ccc2c(c1)nc1n2[C@@H](CNCc2ncccc2C)COC1,51
19,Cc1cc(CN2CCN(CC(O)c3ccc(C)c(C)c3)CC2)no1 (centres undefined),62.6
20,Cc1nc(N(C)CCCc2nccn2C)c2nc(C)oc2n1,-26.7
21,Cc1nn(CCO)cc1CN1CCC(C(C)N2CCCC2)CC1 (centres undefined),32.5
22,CC(NC(=O)NCCCc1n[nH]c(N)c1C#N)c1ccc(F)cc1 (centres undefined),-25.8

row,Compound,INHIBITION [%]
1,CCC(C)S(=O)(=O)N1CCc2nc(C3CCNCC3)ncc2C1 (centres undefined),57.5
2,CN(C)C(=O)C1OC2(CCN(C(=O)c3ccco3)CC2)c2ccccc21 (centres undefined),12.7
3,CN(CC(C)(C)C)c1ccc(C(=O)NCCCc2ccccn2)cn1,-20.6
4,O=C(NCc1nnc2ccccn12)N1CCOC(c2cccs2)C1 (centres undefined),63.5
5,Cc1cc(NC(=O)C(C)Oc2ccc3c(c2)OCO3)no1 (centres undefined),14.6
6,CC(=O)N1CCO[C@H]2[C@H](OCCCn3cccn3)CC[C@@H]21,19.4
7,COC1CC2(CCN(Cc3nccn3C)CC2)C1,-43.1
8,O=C(c1cccc(C2CCNC2)c1)N1CCC(c2ncc[nH]2)CC1 (centres undefined),-6.61
9,CN(CCNC(=O)c1ccnc(-n2ccnc2)c1)C1CC1,-3.83
10,Cc1noc(C(C)N(C)CC(=O)NCCc2ccc(Cl)cc2)n1 (centres undefined),-9.3
11,Cc1ccc(S(N)(=O)=O)cc1C(=O)NC1CCCC1,12.2
12,O=C(Cc1cccnc1)NCCS(=O)(=O)c1ccccc1F,33.7
13,Cc1nnc(N2CCO[C@H]3[C@@H](OCc4ccccn4)CC[C@@H]32)s1,11.4
14,CCn1ncc2c1C(COC)CN(Cc1ccc(F)cc1)C2 (centres undefined),-2.35
15,CCOCc1nnc2n1CCN(Cc1c(C)noc1C)CC2,30.3
16,CC(CNS(N)(=O)=O)c1ccc(F)c(F)c1 (centres undefined),31.1
17,Cn1ncc2c(NC3CCSC3)nc(-c3ccncc3)nc21 (centres undefined),61.6
18,CN(C)C(=O)N1C[C@H]2CC[C@@H](C1)N(C/C=C/c1ccc(F)cc1)C2,-27.7
19,CN1CCC(c2n[nH]c3ncccc23)C1 (centres undefined),-10.5
20,COc1ccc2[nH]cc(-c3ccnc(N4CCC(C)CC4)n3)c2c1,36.7
21,CN1CC2(CCN(C(=O)c3ccc(=O)n(C)c3)CC2)CC1=O,50.5
22,CN1CCN(CC2CCN(C(=O)CCC3CCCCC3)CC2)CC1,21

row,Compound,INHIBITION [%]
1,C[S+]([O-])CCNC(=O)N1CCSC(C)(C)C1 (centres undefined),25.4
2,Cc1nn(C)c(C)c1C(=O)NN1CCOCC1,62.3
3,Cc1nnc(C(NS(=O)(=O)c2cc(C#N)ccc2C)C(C)C)[nH]1 (centres undefined),49.1
4,CC(C)N(CCNC(=O)c1ccc(S(=O)(=O)NC2CC2)cc1)C(C)C,19.2
5,Cc1cc(CN(C)C(=O)c2cccc(N3CCCS3(=O)=O)c2)no1,42
6,Cc1occc1C(=O)N1CCC2(CCN(Cc3cccs3)C2)CC1,-33.9
7,CN(C)C(=O)CNC(=O)Nc1cccc(Cl)c1SC(F)F,23.2
8,O=C(C1CCC1)N1CC[C@H](O)[C@@H]1Cc1cccnc1,32.1
9,O=C(CN1CCS(=O)(=O)CC1)NC1CCOc2ccccc21 (centres undefined),-22.4
10,COc1cn(-c2ccccc2)nc1C(=O)NCCN1CCCC(C)C1 (centres undefined),22.3
11,Cc1ccc(-c2noc(C3CCN3C(=O)c3ccc(=O)[nH]n3)n2)s1 (centres undefined),4.505
12,Cc1oncc1C(=O)N1CC[C@H]2[C@@H]1CCC(=O)N2c1cccnc1,18.3
13,O=C1COC2(CCN(C(=O)c3ccco3)CC2)CN1Cc1cccnc1,43.2
14,CCc1nnc(C(C)N2CCN(CCC(=O)NC3CC3)CC2)o1 (centres undefined),33.1
15,CNc1cc(C2CCCN(C(=O)c3ccc(=O)[nH]n3)C2)ccn1 (centres undefined),15.5
16,NC(=O)c1cc(C2CCCN(Cc3ccc4c(c3)OCCO4)C2)n[nH]1 (centres undefined),11.8
17,O=C(NCCc1cc2nc(-c3ccncc3)ccn2n1)C1CC1,23.6
18,c1cnc2[nH]c(C3CCCNC3)c(CN3CCCOCC3)c2c1 (centres undefined),-15.3
19,CC(=O)NC[C@]1(O)CCN(C(=O)c2ccc3c(c2)OCO3)C[C@H]1O,59
20,Cc1nc(CN2CCC(c3nc4cc(Cl)ccc4o3)CC2)oc1C,-6.88
